Consider 8 compounds from PubChem BioAssay.

Assay [1] addresses Albumin (Bos taurus) (UniProt P02769). Nature of the assay: compounds binding labelled BSA control protein – biochemical, small-molecule microarray, Alexa647 label, 635/667 nm fluorescence, artefact control for SMM control protein annotation, profiling panel (AID 1118).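 Also: score merges 667 nm emission intensity and signal-to-noise per printed compound spot.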 The note with it: BSA-A647 binding, fluorescence 635 nm, higher = more signal.
A short description of assay [2]: probe aXIP binding to arrayed compounds – biochemical, NeuroSMM set, 635/667 nm fluorescence, primary screen (AID 1119).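 Also: probe is the protein aXip251-270 applied at 1 µg/mL to compound-printed slides; binding of probe to printed compounds measured as 667 nm fluorescence plus signal to noise.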 The note with it: small-molecule microarray, higher = more signal, called active from +8 up or from −8 down.
The nature of assay [3]: probe aNOTCH3 binding on compound microarray – biochemical, small-molecule microarray, 635/667 nm fluorescence, primary screen (AID 1120).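 Also: probe is a biotin-tagged antibody raised against NOTCH3 rather than NOTCH3 protein; score merges spot fluorescence near 667 nm with spot signal to noise.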 The note with it: higher = more signal.
Assay [4] is described as follows: probe aNOTCH2 binding on compound microarray – biochemical, small-molecule microarray, 635/667 nm fluorescence, primary screen (AID 1121).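 Also: score merges feature fluorescence read at 667 nm with its signal to noise.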 As to conditions: higher = more signal.
Assay [5] has as its target Carbonic anhydrase 2 (Homo sapiens) (UniProt P00918). Nature of the assay: compounds binding carbonic anhydrase 2 – biochemical, small-molecule microarray, Alexa647-labelled CAII, profiling panel (AID 1122). The note with it: CAII-A647 binding fluorescence, higher = more signal.
A short description of assay [6]: COS7 lysate on small-molecule microarray, probe aHis, 635 nm (AID 1123).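 Also: z-score combines 667nm fluorescence intensity with signal-to-noise per printed compound spot.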 The note with it: COS7 cell lysate, fluorescence, higher = more signal.
Assay [7] can be described thus: probe aLAP1 signal on lysate-treated microarray – cell lysate, small-molecule microarray, COS7 lysate, primary screen (AID 1124).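 Also: lysate comes from COS7 cells expressing LAP1 and is applied at 0.3 µg/mL; score merges spot fluorescence near 667 nm with signal-to-noise over triplicate slides.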 As to conditions: probe aLAP1, fluorescence, higher = more signal.
Assay [8] relates to Sam68 (KHDRBS1). Nature of the assay: compounds binding KHDRBS1 protein – biochemical, small-molecule microarray, 635 nm fluorescence, primary screen (AID 1125).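 Also: score merges 667 nm channel intensity with signal to noise over triplicate slides.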 As to conditions: higher = more signal.
Assay [9] relates to Chordin-like protein 2 (CHRDL2). The experiment in a line: compounds binding chordin-like 2 – biochemical, small-molecule microarray, 635 nm fluorescence, primary screen (AID 1126).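 Also: printed compound slides probed with Chrdl2 protein at 4 µg/mL for 1 h at 4 C; score merges 667 nm emission intensity with signal to noise over three replicate slides.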 The note with it: fluorescence 635 nm, higher = more signal.
Assay [10] addresses Concanavalin-A (Canavalia ensiformis) (UniProt P02866). Nature of the assay: compounds binding concanavalin A lectin – biochemical, small-molecule microarray, Alexa647 label, 635 nm, artefact control for SMM control protein annotation, primary screen (AID 1127).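 Also: z combines 667 nm emission intensity with signal-to-noise across three replicate slides.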 The note with it: ConA-A647 binding fluorescence, higher = more signal.
A short description of assay [11]: compounds binding Alexa647 anti-His antibody – biochemical, small-molecule microarray, 635 nm fluorescence, artefact control for SMM control protein annotation, primary screen (AID 1128).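 Also: score merges feature fluorescence with signal-to-noise for each printed compound spot.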 The note with it: higher = more signal.
The test system of assay [12] is Human papillomavirus type 1a E7 protein (residues 1-88). Nature of the assay: HPV1a E7 small-molecule binders, primary screen, biochemical, small-molecule microarray, residues 1-88, 635 nm (AID 1129). As to conditions: small-molecule microarray binding, fluorescence 635 nm; higher = more signal.
Assay [13] has as its target Focal adhesion kinase 1 (Homo sapiens) (UniProt Q05397). The experiment in a line: PTK2 protein binding on printed compound slides – biochemical, small-molecule microarray, 635/667 nm fluorescence, BSA, DTT, primary screen (AID 1130).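 Also: composite of spot emission at 667 nm and signal to noise over triplicate slides.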 As to conditions: 635 nm fluorescence, higher = more signal.
Assay [14] relates to Fibrinogen (Alexa647-labelled). The experiment in a line: Alexa647-fibrinogen binding to printed small molecules – biochemical, small-molecule microarray, 635/667 nm fluorescence, artefact control for SMM control-protein annotation, profiling panel (AID 1131).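 Also: z-score merges 667 nm fluorescence with per-spot signal-to-noise over triplicate slides.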 The note with it: fibrinogen-A647 binding fluorescence, higher = more signal.
The target in assay [15] is Follistatin (Homo sapiens) (UniProt P19883). The experiment in a line: FST protein binding to printed compounds – biochemical, small-molecule microarray, 635/667 nm fluorescence, primary screen (AID 1132). The note with it: 635 nm fluorescence, higher = more signal.
Assay [16] has as its target Fibroblast growth factor 2 (Homo sapiens) (UniProt P09038). The experiment in a line: basic fibroblast growth factor binding to printed compounds – biochemical, small-molecule microarray, 635/667 nm fluorescence, primary screen (AID 1133). The note with it: FGF2, fluorescence 635/667, higher = more signal.
Assay [17] can be described thus: JC-1 mitochondrial potential readout, lung cancer cells – cell-based, A549, JC-1 fluorescence, basal, 24 h, 100 nL, profiling panel (AID 1138).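 Also: A549 lung adenocarcinoma cells under basal conditions with no added stimulus; test concentration not given here.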 The note with it: higher = more signal.
The test system of assay [18] is Lefty1. Nature of the assay: Lefty1 protein binding to printed compounds – biochemical, small-molecule microarray, 635/667 nm fluorescence, primary screen (AID 1139). The note with it: fluorescence 635/667, higher = more signal.
The subject of assay [19] is wheat germ agglutinin (Triticum aestivum), Alexa647-labelled. Nature of the assay: Alexa647-WGA lectin binding to printed small molecules – biochemical, small-molecule microarray, 635/667 nm fluorescence, artefact control for SMM control-protein annotation, profiling panel (AID 1140).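 Also: score merges 667 nm feature emission with signal to noise over triplicate slides.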 The note with it: WGA-A647 binding, 635 nm fluorescence, higher = more signal.
In assay [20] the target is Luciferin 4-monooxygenase (Photinus pyralis) (UniProt P08659). The experiment in a line: inhibition of purified Photinus pyralis luciferase – biochemical, luminescence, purified enzyme, 2006 set, primary screen (AID 1141).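 Also: cell-free assay with purified firefly luciferase at 100 ng per well in PBS; test concentration not given here.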 The note with it: purified firefly luciferase, SteadyGlo luminescence, 30 min; higher = more signal, called active from +8 up or from −8 down.

The source made the active and inactive calls.

Sequence of Focal adhesion kinase 1 (Homo sapiens) (Q05397 whole entry, looked up): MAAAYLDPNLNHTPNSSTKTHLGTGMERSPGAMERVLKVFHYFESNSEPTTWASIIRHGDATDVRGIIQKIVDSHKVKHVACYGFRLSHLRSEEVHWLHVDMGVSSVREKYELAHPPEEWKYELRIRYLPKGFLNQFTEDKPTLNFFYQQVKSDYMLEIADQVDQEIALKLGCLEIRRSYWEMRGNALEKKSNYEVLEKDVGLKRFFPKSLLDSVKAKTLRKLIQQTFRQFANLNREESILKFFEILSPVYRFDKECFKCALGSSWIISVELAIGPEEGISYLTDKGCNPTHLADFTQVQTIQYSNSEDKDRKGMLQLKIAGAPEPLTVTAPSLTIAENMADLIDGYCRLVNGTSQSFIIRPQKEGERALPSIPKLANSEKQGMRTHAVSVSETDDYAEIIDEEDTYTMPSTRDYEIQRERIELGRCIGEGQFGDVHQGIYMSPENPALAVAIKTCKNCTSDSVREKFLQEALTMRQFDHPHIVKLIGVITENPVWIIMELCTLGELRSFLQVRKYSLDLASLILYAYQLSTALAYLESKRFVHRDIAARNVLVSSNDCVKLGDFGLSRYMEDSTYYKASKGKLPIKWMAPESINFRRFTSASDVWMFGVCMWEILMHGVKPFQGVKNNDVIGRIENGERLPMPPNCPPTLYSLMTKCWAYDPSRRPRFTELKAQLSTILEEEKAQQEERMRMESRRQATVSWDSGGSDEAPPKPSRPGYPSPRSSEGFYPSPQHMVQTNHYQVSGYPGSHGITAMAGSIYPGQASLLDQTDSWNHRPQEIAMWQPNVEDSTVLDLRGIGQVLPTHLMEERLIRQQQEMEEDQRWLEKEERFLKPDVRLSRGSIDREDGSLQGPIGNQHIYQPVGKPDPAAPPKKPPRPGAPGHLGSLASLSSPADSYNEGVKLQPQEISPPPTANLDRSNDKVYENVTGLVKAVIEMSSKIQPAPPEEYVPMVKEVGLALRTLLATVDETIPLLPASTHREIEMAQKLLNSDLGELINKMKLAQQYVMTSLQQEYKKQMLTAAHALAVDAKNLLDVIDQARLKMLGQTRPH
Sequence of Concanavalin-A (Canavalia ensiformis) (P02866 whole entry, looked up): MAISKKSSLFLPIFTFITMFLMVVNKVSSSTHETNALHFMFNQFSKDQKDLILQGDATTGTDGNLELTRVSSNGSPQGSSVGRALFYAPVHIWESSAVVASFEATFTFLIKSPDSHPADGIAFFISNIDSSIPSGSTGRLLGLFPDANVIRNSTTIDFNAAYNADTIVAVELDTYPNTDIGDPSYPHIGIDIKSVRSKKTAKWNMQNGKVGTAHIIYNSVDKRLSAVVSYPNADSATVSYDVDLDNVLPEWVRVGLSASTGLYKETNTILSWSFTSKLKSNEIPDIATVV
Sequence of Albumin (Bos taurus) (P02769 whole entry, looked up): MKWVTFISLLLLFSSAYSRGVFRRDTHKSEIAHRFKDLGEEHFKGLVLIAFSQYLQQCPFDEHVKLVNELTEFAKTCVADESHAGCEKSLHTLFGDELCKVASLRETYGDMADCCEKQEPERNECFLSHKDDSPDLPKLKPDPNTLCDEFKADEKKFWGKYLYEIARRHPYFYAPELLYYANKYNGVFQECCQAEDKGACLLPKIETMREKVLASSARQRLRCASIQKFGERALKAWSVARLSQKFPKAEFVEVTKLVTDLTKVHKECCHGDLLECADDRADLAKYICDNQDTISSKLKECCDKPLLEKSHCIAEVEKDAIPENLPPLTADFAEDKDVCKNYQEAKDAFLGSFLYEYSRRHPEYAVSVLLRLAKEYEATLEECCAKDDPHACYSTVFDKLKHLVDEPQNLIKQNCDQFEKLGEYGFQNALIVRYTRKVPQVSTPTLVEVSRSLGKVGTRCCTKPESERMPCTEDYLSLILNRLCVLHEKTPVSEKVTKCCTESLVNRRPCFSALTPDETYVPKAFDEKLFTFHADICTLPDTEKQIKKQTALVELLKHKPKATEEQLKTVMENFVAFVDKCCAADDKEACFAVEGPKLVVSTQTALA
Sequence of Fibroblast growth factor 2 (Homo sapiens) (P09038 whole entry, looked up): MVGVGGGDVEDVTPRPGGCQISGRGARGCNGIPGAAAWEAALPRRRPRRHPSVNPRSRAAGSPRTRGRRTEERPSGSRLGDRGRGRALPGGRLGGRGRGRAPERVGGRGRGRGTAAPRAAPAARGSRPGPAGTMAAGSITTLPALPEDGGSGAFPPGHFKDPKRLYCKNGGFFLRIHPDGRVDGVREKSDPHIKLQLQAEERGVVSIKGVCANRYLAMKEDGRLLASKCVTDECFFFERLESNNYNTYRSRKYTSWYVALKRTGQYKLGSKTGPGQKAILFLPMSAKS
Sequence of Follistatin (Homo sapiens) (P19883 whole entry, looked up): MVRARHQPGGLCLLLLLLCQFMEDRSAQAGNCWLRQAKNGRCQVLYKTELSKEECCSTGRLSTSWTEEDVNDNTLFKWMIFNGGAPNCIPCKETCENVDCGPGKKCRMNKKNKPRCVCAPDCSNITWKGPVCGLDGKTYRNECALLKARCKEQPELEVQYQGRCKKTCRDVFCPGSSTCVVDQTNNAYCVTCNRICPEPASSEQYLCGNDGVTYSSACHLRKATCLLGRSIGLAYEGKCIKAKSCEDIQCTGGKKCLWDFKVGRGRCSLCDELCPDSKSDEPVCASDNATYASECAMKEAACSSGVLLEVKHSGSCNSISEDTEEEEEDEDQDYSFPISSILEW
Sequence of Luciferin 4-monooxygenase (Photinus pyralis) (P08659 whole entry, looked up): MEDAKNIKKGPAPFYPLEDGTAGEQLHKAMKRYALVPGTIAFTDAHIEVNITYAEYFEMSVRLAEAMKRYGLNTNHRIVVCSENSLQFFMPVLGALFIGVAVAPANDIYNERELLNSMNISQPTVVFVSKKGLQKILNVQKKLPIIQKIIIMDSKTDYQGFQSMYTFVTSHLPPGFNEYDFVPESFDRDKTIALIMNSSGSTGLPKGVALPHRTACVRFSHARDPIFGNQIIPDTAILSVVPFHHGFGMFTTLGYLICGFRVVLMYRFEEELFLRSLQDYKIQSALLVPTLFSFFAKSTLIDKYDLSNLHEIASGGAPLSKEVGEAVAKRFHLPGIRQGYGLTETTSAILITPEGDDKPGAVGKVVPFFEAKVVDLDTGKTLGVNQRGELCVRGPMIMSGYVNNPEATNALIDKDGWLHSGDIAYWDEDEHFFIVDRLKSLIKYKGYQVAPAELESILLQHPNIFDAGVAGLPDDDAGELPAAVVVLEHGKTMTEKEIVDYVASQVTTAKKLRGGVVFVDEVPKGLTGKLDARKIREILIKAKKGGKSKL

For the compound `O=C1O[C@H](c2ccccc2)[C@H](c2ccccc2)N2[C@H]1[C@@H](C(=O)N1CCN(c3ncccn3)CC1)[C@]1(C(=O)Nc3ccc(C#CC4(O)CCCCCC4)cc31)[C@H]2c1ccc(O)cc1`, the composite z-score is 0.605 in assay [1]; 0.0556 in assay [3]; -0.162 in assay [4]; 0.673 in [5]; 1.28 in assay [6]; 0.329 in [7]. Further, the composite z-score in assay [8] is 1.31; in assay [9], -0.0362; in assay [10], 0.946; in assay [11], 1.75; in assay [12] it was 1.2; in assay [13], 0.62. Moreover, the composite z-score in assay [14] amounted to 0.902; in [15], 0.951; in [16], 0.89; in assay [18] it was 0.58; in [19], 1.06. Further, in assay [2], the composite Z-score was -0.019 (inactive). The z-score in [17] was 1.36; in assay [20], -1.63 (inactive).
Regarding `CN1C(=O)C2C=CC(C(O)COCc3ccccc3)N(Nc3ccc([N+](=O)[O-])cc3[N+](=O)[O-])C2C1=O` (stereo not given), the composite z-score in [1] stood at 0.186; in [3] it was 0.0596; in [4], 0.046; in [5], 0.368; in assay [6] it was 1.49; in assay [7], 0.578. Further, the composite z-score is 0.447 in [8]; -0.693 in assay [9]; -0.445 in assay [10]; -1.08 in [11]; 1.08 in [12]; 0.903 in [13]. Besides, the composite z-score in [14] is -0.428; in [15] it was -0.232; in assay [16], 0.41; in [18], -0.798; in assay [19], 0.333. Further, the composite Z-score in assay [2] is 0.215 (inactive). Further, the z-score in assay [17] is 1.89; in assay [20], -1.05 (inactive).
Turning to `C=CCNC(=O)[C@H]1[C@@H]2C(=O)O[C@@H](c3ccccc3)[C@@H](c3ccccc3)N2[C@@H](c2ccc(O)cc2)[C@]12C(=O)Nc1ccccc12`, the composite z-score in assay [1] was -0.118; in [3] it was -0.278; in [4], -0.0681; in assay [5], 0.331; in assay [6], 0.45; in assay [7], 0.219. Further, the composite z-score was 1.07 in [8]; -0.21 in assay [9]; 0.872 in assay [10]; 0.809 in assay [11]; 0.642 in assay [12]; -0.176 in assay [13]. The composite z-score was 0.13 in [14]; 0.719 in [15]; 0.757 in assay [16]; -0.319 in [18]; -0.496 in assay [19]. The composite Z-score in assay [2] was -0.139 (inactive). Further, the z-score in assay [17] was 0.914; in assay [20] it was -1.57 (inactive).
With `COC(=O)C(CC#Cc1ccc2c(c1)[C@]1(C(=O)N2)[C@H](c2ccccc2OCCO)N2[C@H](c3ccccc3)[C@H](c3ccccc3)OC(=O)[C@H]2[C@@H]1C(=O)N1CCN(c2ncccn2)CC1)C(=O)OC`, the composite z-score is 0.706 in [1]; 0.0052 in assay [3]; -0.132 in [4]; 0.23 in [5]; 1.18 in assay [6]; 0.309 in assay [7]. Moreover, the composite z-score stood at 1.31 in assay [8]; 1.1 in assay [9]; 1.11 in assay [10]; 1.48 in assay [11]; 1.22 in assay [12]; 0.13 in assay [13]. The composite z-score in [14] turned out to be 0.927; in assay [15], 1.04; in [16] it was 1; in [18] it was 0.668; in assay [19], 0.481. Moreover, the composite Z-score in assay [2] is 0.156 (inactive). For the same compound, the z-score in assay [17] was -1.46; in [20], -0.186 (inactive).
Consider `COc1ccc([Si](C)(C)[C@H]2[C@H](CC(=O)N3CCC[C@H]3CO)O[C@@]3(C(=O)N(Cc4cccc(N5CCCCC5=O)c4)c4ccccc43)[C@@H]2C)cc1`, for which the composite z-score was 0.342 in assay [1]; -0.318 in assay [3]; -0.161 in assay [4]; 0.462 in assay [5]; 1.83 in assay [6]; 0.648 in assay [7]. In addition, the composite z-score in assay [8] was 1.31; in [9] it was 1.19; in [10], 1.13; in assay [11], 0.999; in assay [12] it was 0.989; in assay [13], 0.79. Besides, the composite z-score in assay [14] is 0.732; in assay [15] it was 1.08; in [16], 1.52; in [18], 1.36; in [19] it was 0.442. Also, the composite Z-score in [2] is 0.433 (inactive). The z-score in assay [17] was 3.51; in assay [20], -1.5 (inactive).
Regarding `COCCOC(=O)N1C(=O)[C@@]2(c3cc(C#CCNC(N)=O)ccc31)[C@H](c1ccccc1OCCO)N1[C@H](c3ccccc3)[C@H](c3ccccc3)OC(=O)[C@H]1[C@@H]2C(=O)N1CCCCCCC1`, the composite z-score was 0.0576 in assay [1]; 0.0556 in assay [3]; -0.121 in assay [4]; 0.447 in [5]; 0.75 in assay [6]; 1.41 in assay [7]. Moreover, the composite z-score was found to be 1.32 in assay [8]; 0.354 in assay [9]; 1.12 in assay [10]; 0.364 in [11]; 1.17 in [12]; 0.183 in assay [13]. In addition, the composite z-score in assay [14] was 0.858; in assay [15], 1.28; in assay [16] it was 0.937; in assay [18] it was 0.76; in [19], 1.13. The composite Z-score in assay [2] is 0.627 (inactive). For the same compound, the z-score in [17] was -1.51; in assay [20], -0.193 (inactive).
`O=C(NCCN1CCOCC1)[C@@H]1c2ccccc2C(=O)N(CC23CC4CC(CC(C4)C2)C3)[C@H]1c1ccc(CO)cc1`: the composite z-score worked out at 0.974 in assay [1]; 0.216 in assay [3]; 0.0129 in assay [4]; 0.642 in assay [5]; 2.17 in assay [6]; 0.522 in assay [7]. Also, the composite z-score in assay [8] was found to be 1.3; in assay [9], 0.0884; in [10], 1.14; in assay [11], 2.06; in assay [12], 1.25; in assay [13], 0.211. Moreover, the composite z-score in assay [14] amounted to 0.962; in [15] it was 0.99; in assay [16], 0.424; in [18], 0.357; in assay [19] it was 1.17. The composite Z-score in assay [2] is 0.864 (inactive). Further, the z-score was 1.26 in [17] and 0.733 (inactive) in [20].
For `CC(CO)N1C(=O)[C@@H]2[C@H]3C(=O)OCC=C[C@H]3OC23C=CCN(c2ccc4ccccc4c2)C(=O)[C@@H]13` (stereo not given in full), the composite z-score in assay [1] was 0.876; in [3], -0.381; in [4], -0.132; in [5], 0.324; in [6], -0.312; in assay [7], -0.139. The composite z-score is -0.892 in [8]; -1.66 in assay [9]; -0.387 in [10]; -0.786 in [11]; -1.21 in assay [12]; 0.204 in assay [13]. The composite z-score is -1.83 in assay [14]; -2.31 in [15]; -1.55 in assay [16]; -2.07 in [18]; -0.515 in assay [19]. Also, the composite Z-score in assay [2] is 0.0987 (inactive). Also, the z-score in assay [17] was 0.599; in assay [20] it was -0.0768 (inactive).
